Test results as given in PubChem BioAssay AID1159580 (chemical genetic matrix, 2015).
Several values for one entry are separate records, joined by “and”; a condition that tells them apart may be missing. Identical values can stand only once. Hit rate of the full screen: of about 5,500 compounds, about 2,000 (36%) were called active. Another 18% or so got no clear call; they are omitted. No stated cut-off is given here; in the data, active means normalized growth mostly below about 0.91 (no sharp cut-off); inconclusive means no clear call, values can overlap the other calls; inactive means mostly above about 0.92. Some of the results follow.

Assay: chemical genetic growth profiling, strain panel (AID 1159580);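 further: tested at 20 µM; growth read once vehicle control cultures reached saturation at 30 °C; 1 = growth at the plate median or of vehicle wells; lower values mean less growth of the strain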
Settings: S. cerevisiae deletion strains, growth OD

Measured: normalized growth

CON
inactive: locus YAL013W, strain DEP1, active compounds read low 0.992 | locus YAL021C, strain ccr4, active compounds read low 0.994 | locus YAL026C, strain drs2, active compounds read low 1.01 | locus YAL030W, strain snc1, active compounds read low 1.02 | locus YBL061C, strain skt5, active compounds read low 1.01 | locus YBR009C, strain hhf1, active compounds read low 1.01 | locus YBR021W, strain FUR4, active compounds read low 1 | locus YBR023C, strain chs3, active compounds read low 1.01 | locus YBR171W, strain sec66, active compounds read low 0.995 | locus YBR229C, strain ROT2, active compounds read low 1 | locus YBR231C, strain swc5, active compounds read low 1.01 | locus YBR279W, strain paf1, active compounds read low 0.991 | locus YCL011C, strain gbp2, active compounds read low 1.02 | locus YCL016C, strain dcc1, active compounds read low 1.04 | locus YCL029C, strain bik1, active compounds read low 0.976 | locus YCL069W, strain vba3, active compounds read low 0.976 | locus YCR088W, strain abp1, active compounds read low 0.987 | locus YDL005C, strain med2, active compounds read low 0.994 | locus YDL035C, strain GPR1, active compounds read low 0.988 | locus YDL040C, strain nat1, active compounds read low 0.994 | locus YDL074C, strain BRE1, active compounds read low 1.04 | locus YDL101C, strain DUN1, active compounds read low 1.01 | locus YDL134C, strain PPH21, active compounds read low 0.997 | locus YDL185W, strain tfp1, active compounds read low 0.968 | locus YDL192W, strain arf1, active compounds read low 0.986 | locus YDR001C, strain nth1, active compounds read low 0.998 | locus YDR069C, strain doa4, active compounds read low 1.02 | locus YDR101C, strain arx1, active compounds read low 1.02 | locus YDR137W, strain rgp1, active compounds read low 1.03 | locus YDR150W, strain NUM1, active compounds read low 0.993 | locus YDR159W, strain sac3, active compounds read low 0.993 | locus YDR162C, strain NBP2, active compounds read low 0.98 | locus YDR195W, strain ref2 0.993 | locus YDR297W, strain sur2, active compounds read low 1.02 | locus YDR318W, strain mcm21, active compounds read low 0.99 | locus YDR334W, strain swr1, active compounds read low 0.975 | locus YDR335W, strain msn5, active compounds read low 1.02 | locus YDR388W, active compounds read low 1.01 | locus YDR392W, strain spt3, active compounds read low 1.12 | locus YDR502C, strain sam2, active compounds read low 0.999 | locus YEL003W, strain gim4, active compounds read low 0.993 | locus YEL037C, strain rad23, active compounds read low 0.984 | locus YEL061C, strain CIN8 (second series), active compounds read low 0.99 | locus YEL061C, strain CIN8, active compounds read low 0.997 | locus YER015W, strain faa2, active compounds read low 1.01 | locus YER016W, strain bim1, active compounds read low 1.02 | locus YER110C, active compounds read low 0.981 | locus YER111C, strain swi4, active compounds read low 1.01 | locus YER155C, strain BEM2 (second series), active compounds read low 1.05 | locus YER155C, strain BEM2, active compounds read low 0.991 | locus YER167W, strain BCK2, active compounds read low 0.997 | locus YFR010W, strain ubp6, active compounds read low 0.976 | locus YGL078C, strain dbp3, active compounds read low 0.984 | locus YGL086W, strain mad1, active compounds read low 1.02 | locus YGL167C, strain pmr1, active compounds read low 0.993 | locus YGL173C, strain kem1, active compounds read low 0.998 | locus YGL227W, strain vid30, active compounds read low 0.995 | locus YGL240W, strain doc1, active compounds read low 0.994 | locus YGL248W, strain PDE1, active compounds read low 1.02 | locus YGL253W, strain hxk2, active compounds read low 1.01 | locus YGR135W, strain pre9, active compounds read low 0.982 | locus YGR229C, strain SMI1, active compounds read low 1.01 | locus YGR252W, strain gcn5, active compounds read low 1.03 | locus YHR013C, strain ard1, active compounds read low 1.03 | locus YHR027C, strain rpn1, active compounds read low 1.02 | locus YHR030C, strain SLT2, active compounds read low 0.989 and 0.974 | locus YHR079C, strain IRE1 (second series), active compounds read low 0.98 | locus YHR079C, strain IRE1, active compounds read low 0.987 | locus YHR094C, strain hxt1, active compounds read low 1 | locus YHR129C, strain ARP1, active compounds read low 0.997 | locus YHR142W, strain chs7, active compounds read low 1.01 | locus YHR200W, strain rpn10, active compounds read low 0.969 | locus YIL066C, strain RNR3, active compounds read low 1.02 | locus YIL073C, strain SPO22, active compounds read low 0.941 | locus YIL125W, strain kgd1, active compounds read low 0.999 | locus YIR030C, strain dcg1, active compounds read low 0.993 | locus YJL092W, strain hpr5, active compounds read low 0.998 | locus YJL095W, strain BCK1 (second series), active compounds read low 1.02 | locus YJL095W, strain BCK1, active compounds read low 1.06 and 0.986 | locus YJL115W, strain asf1, active compounds read low 0.989 | locus YJL129C, strain trk1, active compounds read low 1.02 | locus YJL134W, strain LCB3, active compounds read low 0.99 | locus YJL154C, strain vps35, active compounds read low 0.981 | locus YJL164C, strain tpk1, active compounds read low 0.996 | locus YJL166W, strain qcr8, active compounds read low 0.981 | locus YJL168C, strain set2, active compounds read low 0.996 | locus YJL187C, strain SWE1 (second series), active compounds read low 1.01 | locus YJR043C, strain POL32, active compounds read low 1.01 | locus YJR066W, strain TOR1, active compounds read low 0.92
